Source: PubChem BioAssay (several laboratories)
This is a sample that favours compounds with a hit; in the whole collection about 1.9% have one here.
BaF3 parental = parental Ba/F3 cell viability inhibition, counter-screen for JAK2V617F inhibitor project, murine pro-B, CellTiter-Glo luminescence; 220,000 tested, 1.1% active; inhibition, % at 5.6 µM; CellTiter-Glo ATP luminescence;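 active = inhibition above a per-campaign cutoff, the mean inhibition of all tested compounds plus 3 SD, cut at about 27% in these data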;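 note: 0% = DMSO wells and 100% = JAK Inhibitor I control wells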
KLF5 inh = KLF5 expression inhibitors, primary screen, DLD-1 cells, luminescence; inhibition, % at 5 µM; AID 1700, 2009; 290,000 tested, 0.23% active; DLD-1 KLF5 promoter-luciferase reporter;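 active = inhibition above a per-plate limit of that plate's mean compound inhibition plus 3 SD, cut at about 60% in these data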;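 note: 0% = DMSO wells and 100% = LY294002 at 200 µM; higher means less KLF5 promoter-driven luciferase light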
IEC-6 tox-1 = cytotoxicity in IEC-6 intestinal epithelial cells, primary screen, cytotoxicity control for KLF5 inhibitor project, cell-based, luminescence; IEC-6 cytotoxicity, luminescence viability; inhibition, % at 5 µM; 290,000 tested, 0.78% active; AID 1825, 2009; in the data active = inhibition above about 22%;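 note: 0% = plate median of test compound wells and 100% = cytotoxic reference compound wells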
APP 5UTR inh = inhibitors of APP translation via 5'UTR reporter, primary screen, APP 5'UTR luciferase, SH-SY5Y cells | SH-SY5Y APP 5'UTR-luciferase reporter, luminescence | inhibition, % at 2 µM | 190,000 tested, 0.82% active;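 active = inhibition above a set limit, derived from the sample mean plus 3 SD, cut at about 45% in these data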
Ba/F3 V617F tox = reduced viability of JAK2V617F-dependent Ba/F3 cells, primary screen, JAK2V617F inhibitor project, cell-based, Ba/F3 EpoR-JAK2V617F, luminescence. ATP luminescence. inhibition, % at 5.6 µM. 220,000 tested, 1.1% active. AID 1446, 2008;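 active = inhibition above the campaign mean plus 3 SD over all tested compounds, cut at about 24% in these data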;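 note: cytokine-independent growth of Ba/F3 cells driven by EpoR plus mutant JAK2; 0% = DMSO-treated cells and 100% = JAK inhibitor I control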
KLF5 confirm = KLF5 expression inhibitors, confirmation, DLD-1 cells, luminescence. shares compounds with KLF5 inh. DLD-1 KLF5 promoter firefly luciferase reporter. inhibition, % at 4 µM. 610 tested, 79% active;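 active = inhibition above a set limit taken from the earlier primary screen, cut at about 63% in these data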;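 note: 0% = DMSO wells and 100% = LY294002 at 200 µM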
IEC-6 tox-2 = cytotoxicity in rat IEC-6 cells, cytotoxicity control for KLF5 inhibitor project, cell-based, luminescence, triplicate | shares compounds with KLF5 inh | IEC-6 rat intestinal cells, viability luminescence | inhibition, % at 4 µM | 610 tested, 56% active; in the data active = inhibition above about 23%;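 note: cells exposed to compounds for 48 hours before viability read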
An asterisk follows results filed as active.

How did COc1cccc(/C=N/Nc2nc(C)cc(=O)[nH]2)c1OC do in these assays?
KLF5 inh: -31; IEC-6 tox-1: -5

Results for CCCCC(=O)NC(c1ccc(C(C)C)cc1)c1ccc2cccnc2c1O (stereo not given) ?
KLF5 inh: 69*; IEC-6 tox-1: 16; KLF5 confirm: 80*; IEC-6 tox-2: 46*

What do the screens show for `O=C(NC1=NCCS1)C1COc2ccccc2O1` (stereo not given)?
BaF3 parental: 4; KLF5 inh: 69*; IEC-6 tox-1: 0; APP 5UTR inh: 2; Ba/F3 V617F tox: 3; KLF5 confirm: 71*; IEC-6 tox-2: -8

Results for CC(=O)c1cccc(NC(=O)CCC(=O)Oc2ccc(C)cc2)c1 ?
KLF5 inh: 3; IEC-6 tox-1: 3

Results for COc1cc(C(=O)N/N=C(\C)Cc2ccccc2)cc(OC)c1OC ?
BaF3 parental: 80*; KLF5 inh: 76*; IEC-6 tox-1: 84*; APP 5UTR inh: 94*; Ba/F3 V617F tox: 86*; KLF5 confirm: -13; IEC-6 tox-2: 0

Results for O=C1C(=O)N(c2nccs2)C(c2ccccc2)/C1=C(\O)c1ccc2c(c1)OCCO2 (stereo not given) ?
KLF5 inh: 74*; IEC-6 tox-1: -2; KLF5 confirm: 54; IEC-6 tox-2: 8

Results for CCOc1ccc(C(=O)Nc2cccc3cccnc23)cc1 ?
KLF5 inh: -40; IEC-6 tox-1: -7

What do the screens show for `COc1ccc(C(=O)CSc2ccc(-c3ccccc3)nn2)cc1`?
BaF3 parental: 7; KLF5 inh: 6; IEC-6 tox-1: 1; APP 5UTR inh: -8; Ba/F3 V617F tox: 5

How did Cc1ccc[n+](CC(=O)c2ccccc2)c1 do in these assays?
KLF5 inh: -11; IEC-6 tox-1: -5

Results for Cc1ccc(S(=O)(=O)NCC2CCCO2)cc1 (stereo not given) ?
KLF5 inh: -18; IEC-6 tox-1: -2

Results for CC1(C)N=C(N)N=C(N)N1c1ccc(OCCCOc2ccccc2)c(Cl)c1 ?
BaF3 parental: 102*; KLF5 inh: 77*; IEC-6 tox-1: 82*; Ba/F3 V617F tox: 97*; KLF5 confirm: 73*; IEC-6 tox-2: 66*

How did COc1cc(/C=N/O)ccc1OCc1ccc(C(=O)O)cc1 do in these assays?
BaF3 parental: 4; KLF5 inh: 84*; IEC-6 tox-1: 0; APP 5UTR inh: 82*; Ba/F3 V617F tox: 0; KLF5 confirm: 95*; IEC-6 tox-2: 0

What do the screens show for `CCCN(Cc1ccccc1)C(=S)Nc1ccc(F)cc1`?
BaF3 parental: 18; KLF5 inh: -43; IEC-6 tox-1: -7; APP 5UTR inh: -3; Ba/F3 V617F tox: 13

How did Cc1nc(N/N=C/c2ccccn2)sc1C do in these assays?
BaF3 parental: 14; KLF5 inh: 79*; IEC-6 tox-1: 3; APP 5UTR inh: 5; Ba/F3 V617F tox: 19; KLF5 confirm: 78*; IEC-6 tox-2: 7

How did Cc1cc(Br)cc(/C=N/NC(=O)c2ccc3c(c2)OCO3)c1O do in these assays?
KLF5 inh: 70*; IEC-6 tox-1: 16; KLF5 confirm: 61; IEC-6 tox-2: 15

Results for O=C(O)CSCC(=O)Nc1ccc(C2CCCCC2)cc1 ?
BaF3 parental: 2; KLF5 inh: 75*; IEC-6 tox-1: 10; APP 5UTR inh: 68*; Ba/F3 V617F tox: -1; KLF5 confirm: 77*; IEC-6 tox-2: 7

Results for O=C(Oc1cc(Cl)ccc1Cl)c1ccc(N2CCOCC2)c([N+](=O)[O-])c1 ?
BaF3 parental: 4; KLF5 inh: -30; IEC-6 tox-1: -6; APP 5UTR inh: 15; Ba/F3 V617F tox: -1

How did COc1ccc(CC(=O)N2CCN=C2SCc2cccc([N+](=O)[O-])c2)cc1 do in these assays?
BaF3 parental: -2; KLF5 inh: -5; IEC-6 tox-1: 9; APP 5UTR inh: -21; Ba/F3 V617F tox: -5

What do the screens show for `CCCCN1C=CC(=C2C(=O)c3ccccc3C2=O)C=C1`?
BaF3 parental: 22; KLF5 inh: 95*; IEC-6 tox-1: 19; APP 5UTR inh: 58*; Ba/F3 V617F tox: 21; KLF5 confirm: 56; IEC-6 tox-2: 8

Results for Cc1ccc(C(=O)O/N=C(\N)c2ccccn2)c(Cl)c1 ?
KLF5 inh: 96*; IEC-6 tox-1: 3; KLF5 confirm: 75*; IEC-6 tox-2: 8

What do the screens show for `Cc1cc(C(F)F)n2nc(C(=O)Nc3ccccc3Br)nc2n1`?
BaF3 parental: -2; KLF5 inh: -31; IEC-6 tox-1: -1; APP 5UTR inh: -8; Ba/F3 V617F tox: -3

How did COc1cc(S(=O)(=O)n2nc(C)cc2C)c(OC)cc1Cl do in these assays?
BaF3 parental: 6; KLF5 inh: -26; IEC-6 tox-1: -7; APP 5UTR inh: -8; Ba/F3 V617F tox: 2

What do the screens show for `COc1ccc(C(=O)N/N=C/c2cc(Br)ccc2O)cc1OC`?
BaF3 parental: 0; KLF5 inh: 68*; IEC-6 tox-1: 4; Ba/F3 V617F tox: 16; KLF5 confirm: 92*; IEC-6 tox-2: -3

How did O=C(O)Cc1sc(NC2CCCCC2)nc1-c1ccc(Cl)cc1 do in these assays?
KLF5 inh: -57; IEC-6 tox-1: 3

What do the screens show for `Cc1cccc(C(=O)Nc2ccc(C(=O)Nc3ccc(O)cc3)cc2)c1`?
KLF5 inh: 7; IEC-6 tox-1: 12

How did Oc1[nH]c2ccc(Br)cc2c1N=NC(=S)N1CCOCC1 do in these assays?
BaF3 parental: 94*; KLF5 inh: 75*; IEC-6 tox-1: 88*; Ba/F3 V617F tox: 95*; KLF5 confirm: 85*; IEC-6 tox-2: 56*

Results for CC(NC(=O)c1ccc(NC2=NC3CS(=O)(=O)CC3S2)cc1)c1ccccc1 (stereo not given) ?
KLF5 inh: -2; IEC-6 tox-1: -2

What do the screens show for `COc1ccc(OCC(O)CNCCOc2ccccc2OC)c(C(C)(C)C)c1` (stereo not given)?
KLF5 inh: 5; IEC-6 tox-1: 6
